The values below come from PubChem BioAssay (NCI).

Some test systems named below: SR leukemia; OVCAR-8 ovarian; OVCAR-5 ovarian; OVCAR-4 ovarian; SK-OV-3 ovarian; IGROV1 ovarian; OVCAR-3 ovarian; HS 578T breast; NCI/ADR-RES ovarian; T-47D breast; BT-549 breast; MDA-MB-435 melanoma; SW-620 colon; MCF7 breast; HCT-116 colon; HCC-2998 colon; KM12 colon; RPMI-8226 leukemia.
Experiment in all cases: NCI-60 one-dose screen, 48 h (100 = growth as untreated, 0 = no growth, -100 = all killed)
Holding throughout (settings): 10 µM unless noted

Molecules are shown by their SMILES. The panel holds about 83,000 compounds, 20% with a hit somewhere; the sample as a whole holds those more often.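 Growth was measured after 48 h exposure to one concentration of compound in 96-well plates. Values under 10 count as active.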 A number with no mark means an inactive call. Activity calls are given as the source filed them.

In the case of `Cc1ccc(NC2CC(=O)N(c3c(C)cc(C)cc3C)C2=O)c(C)c1` (stereo not drawn), the growth with SR leukemia was 95.3%; with OVCAR-8 ovarian, 107%; with OVCAR-5 ovarian it was 104%; in the test with OVCAR-4 ovarian it was 98.6%; in the test with SK-OV-3 ovarian it was 121%; with IGROV1 ovarian, 93.9%. In addition, the growth with OVCAR-3 ovarian is 115%; in the test with HS 578T breast, 104%; with NCI/ADR-RES ovarian, 106%; in the test on T-47D breast, 99.4%; with BT-549 breast it was 113%; in the test on MDA-MB-435 melanoma, 103%. In addition, the growth with SW-620 colon was 101%; in the test on MCF7 breast it was 92.9%; in the test on HCT-116 colon, 105%; in the test on HCC-2998 colon, 112%; in the test with KM12 colon, 102%.
For `O=S(=O)(NCCNc1cc(-c2cn(-c3ccccc3)nc2-c2cccc(O)c2)ccn1)c1cccc(F)c1`, the growth with RPMI-8226 leukemia was 22.9%; in the test on OVCAR-8 ovarian, 34.2%; with OVCAR-5 ovarian, 54.8%; in the test on OVCAR-4 ovarian, 39.4%; in the test with SK-OV-3 ovarian it was 50.3%; in the test on IGROV1 ovarian it was 43.5%. Moreover, the growth in the test with OVCAR-3 ovarian is 50.8%; in the test on HS 578T breast, 37.6%; in the test with NCI/ADR-RES ovarian, 33.1%; in the test on T-47D breast it was 11.6%; in the test on BT-549 breast, 48%; with MDA-MB-435 melanoma, 43.5%. For the same compound, the growth was 19.1% in the test on SW-620 colon; 21.4% with MCF7 breast; 23.2% with HCT-116 colon; -15.6% (active) in the test on HCC-2998 colon; 31.1% with KM12 colon.
Take `Cc1cc(N(CCNc2ccnc3cc(Cl)ccc23)Cc2ccco2)nc(Cl)n1`: the growth in the test with RPMI-8226 leukemia was -29.5% (active); in the test with OVCAR-8 ovarian, -26.6% (active); in the test with OVCAR-5 ovarian, -37.5% (active); in the test on OVCAR-4 ovarian, -59.7% (active); with SK-OV-3 ovarian it was -36.3% (active); in the test on IGROV1 ovarian it was -72.1% (active). In addition, the growth with OVCAR-3 ovarian is -89.5% (active); with HS 578T breast, 6.7% (active); with NCI/ADR-RES ovarian, -4.64% (active); in the test on T-47D breast, -69.1% (active); with BT-549 breast it was -78% (active); with MDA-MB-435 melanoma, 30.1%. In addition, the growth in the test on SW-620 colon is -35.6% (active); with MCF7 breast, -29.7% (active); with HCT-116 colon, -96.8% (active); in the test with HCC-2998 colon, 62.2%; in the test with KM12 colon, 26.5%.
For `OCC1OC(n2cnc3c(Cl)ncnc32)CC1O` (stereo not drawn), the growth in the test on RPMI-8226 leukemia was 98.3%; with OVCAR-8 ovarian, 104%; in the test on OVCAR-5 ovarian, 101%; with OVCAR-4 ovarian, 120%; in the test on SK-OV-3 ovarian it was 104%; in the test on IGROV1 ovarian, 98.9%. Moreover, the growth is 115% with OVCAR-3 ovarian; 108% in the test with HS 578T breast; 118% with NCI/ADR-RES ovarian; 92.1% in the test on T-47D breast; 114% with BT-549 breast; 104% in the test on MDA-MB-435 melanoma. The growth was 98.7% with SW-620 colon; 95.2% in the test on MCF7 breast; 94.1% in the test with HCT-116 colon; 108% in the test with HCC-2998 colon; 107% in the test with KM12 colon.
Turning to `Cn1cccc1/C=C1/SC(=S)N(CCc2ccc(O)cc2)C1=O`, the growth with SR leukemia is 24.1%; in the test on OVCAR-8 ovarian it was 67.1%; with OVCAR-5 ovarian it was 95.9%; with OVCAR-4 ovarian, 89.4%; in the test on SK-OV-3 ovarian it was 83.5%; in the test with IGROV1 ovarian, 45.7%. The growth in the test on OVCAR-3 ovarian is 39.4%; in the test with HS 578T breast, 67.7%; in the test with NCI/ADR-RES ovarian, 16.3%; with T-47D breast, 42%; with BT-549 breast it was 41.4%; with MDA-MB-435 melanoma, -27.9% (active). The growth with SW-620 colon was 31.6%; with MCF7 breast it was 33.8%; with HCT-116 colon, 21.4%; with HCC-2998 colon, 77.4%; with KM12 colon, 40.5%.
As to `CCCC1CCCCN1C(=O)OCC(C)C` (stereo not drawn), the growth in the test with RPMI-8226 leukemia is 108%; in the test with OVCAR-8 ovarian, 105%; in the test with OVCAR-5 ovarian it was 102%; in the test with OVCAR-4 ovarian it was 113%; in the test on SK-OV-3 ovarian, 110%; in the test on IGROV1 ovarian, 101%. Also, the growth was 112% in the test on OVCAR-3 ovarian; 102% in the test with HS 578T breast; 137% with NCI/ADR-RES ovarian; 104% in the test on T-47D breast; 114% in the test on BT-549 breast; 100% in the test with MDA-MB-435 melanoma. In addition, the growth is 98.4% with SW-620 colon; 100% in the test with MCF7 breast; 103% in the test on HCT-116 colon; 125% in the test on HCC-2998 colon; 105% with KM12 colon.
`Clc1cc(Cl)cc(Nc2ccc3c(OCCCN4CCOCC4)cccc3n2)c1`: the growth in the test with RPMI-8226 leukemia is 11.1%; in the test with OVCAR-8 ovarian, 81.8%; with OVCAR-5 ovarian it was 49.3%; with OVCAR-4 ovarian it was 65.3%; in the test on SK-OV-3 ovarian, 75.8%; in the test with IGROV1 ovarian it was 72.9%. Moreover, the growth was 64.8% in the test with OVCAR-3 ovarian; 35.9% with HS 578T breast; 60.9% in the test on NCI/ADR-RES ovarian; 60.4% with T-47D breast; 72.7% in the test with BT-549 breast; 57.4% with MDA-MB-435 melanoma. Moreover, the growth in the test with SW-620 colon is -41.9% (active); in the test with MCF7 breast, 21.6%; in the test on HCT-116 colon, 27.5%; in the test with HCC-2998 colon, 36.7%; in the test on KM12 colon, -51.2% (active).
Regarding `Cn1nc(-c2ccccc2)c2c(-c3ccccc3)onc2c1=O`, the growth in the test on RPMI-8226 leukemia is 24.9%; with OVCAR-8 ovarian, 51.9%; in the test with OVCAR-5 ovarian it was 66.5%; in the test on OVCAR-4 ovarian, 72.1%; in the test on SK-OV-3 ovarian, 13.3%; in the test on IGROV1 ovarian it was 51.3%. Also, the growth was 12.2% in the test on OVCAR-3 ovarian; 15.8% in the test with HS 578T breast; 45.8% in the test on NCI/ADR-RES ovarian; 26.8% with T-47D breast; 47.4% with BT-549 breast; -1.78% (active) in the test with MDA-MB-435 melanoma. Besides, the growth in the test on SW-620 colon was 28.9%; in the test with MCF7 breast, 23.6%; with HCT-116 colon it was 42.5%; with HCC-2998 colon it was 74.5%; in the test on KM12 colon, 33.7%.
Turning to `N#C/C(=C\c1ccc(-c2ccc(F)cc2)o1)c1nc(-c2ccco2)cs1`, the growth with SR leukemia was 86.3%; with OVCAR-8 ovarian, 102%; in the test on OVCAR-5 ovarian, 65.1%; in the test with OVCAR-4 ovarian, 19.2%; in the test on SK-OV-3 ovarian, 103%; in the test on IGROV1 ovarian, 60%. Also, the growth in the test with OVCAR-3 ovarian was 105%; in the test with HS 578T breast, 109%; in the test on NCI/ADR-RES ovarian, 107%; in the test with T-47D breast, -26.3% (active); in the test on BT-549 breast, 106%; in the test with MDA-MB-435 melanoma, 102%. The growth in the test with SW-620 colon was 96.5%; in the test with MCF7 breast, 11.7%; with HCT-116 colon, 101%; with HCC-2998 colon, 51%; in the test with KM12 colon it was 60.6%.
